Measurements as given in PubChem BioAssay (Tox21).
Values without a mark were called inactive. Records with an inconclusive call do not appear. A call without a number means that no potency is given here. Activity calls are given as the source filed them. Unless noted, calls come from the whole dose curve.

Experiments:
[1] = Nuclear factor erythroid 2-related factor 2/antioxidant responsive element (Nrf2/ARE) small molecule agonists: qHTS cell viability counter screen in human keratinocytes (AID 1919968; active = well fitted curve in the direction sought with a large enough effect in the repeat runs; an effect the other way counts as inactive or inconclusive; note: nearly all actives have a fitted effect of over 55% in size)
Summary of the method: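 Cells of the KeratinoSens line were plated at 1,500 per well and left for 5 h before compound transfer from DMSO stocks. After a 23 h incubation (37 C, 5% CO2), CellTiter-Fluor was added. Signal was taken as fluorescence intensity 1 h later.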

[2] = molecular target: Gonadotropin-releasing hormone receptor (Homo sapiens) (UniProt P30968); assay: Human gonadotropin-releasing hormone receptor (GnRHR) small molecule agonists, calcium flux assay in GnRHR-HEK293 cells (AID 1920063); note: nearly all actives have a fitted effect of over 35% in size
Gonadotropin-releasing hormone receptor (Homo sapiens), sequence (P30968 whole entry, looked up): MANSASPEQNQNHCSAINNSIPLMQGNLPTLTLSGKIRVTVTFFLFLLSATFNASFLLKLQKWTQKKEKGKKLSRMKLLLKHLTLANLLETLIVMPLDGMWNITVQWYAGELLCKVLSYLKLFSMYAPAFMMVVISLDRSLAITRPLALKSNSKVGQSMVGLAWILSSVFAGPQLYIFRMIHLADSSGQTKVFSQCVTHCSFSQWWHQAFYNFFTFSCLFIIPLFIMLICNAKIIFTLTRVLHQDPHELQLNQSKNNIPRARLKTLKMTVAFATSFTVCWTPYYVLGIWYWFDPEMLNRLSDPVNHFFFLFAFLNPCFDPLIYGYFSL
Summary of the method: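 Compounds dissolved in DMSO are pin-transferred onto dye-loaded GnRHR-HEK293 cells, which were seeded 18 h before at 37 C/5% CO2. Calcium signal is read as fluorescence intensity at 1 s intervals for 3 min.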

[3] = molecular target: KiSS-1 receptor (Homo sapiens) (UniProt Q969F8); assay: Human kisspeptin (KISS1R) small molecule agonists, calcium flux assay in KISS1R-HEK293 cells (AID 1920064; active = well fitted curve in the direction sought with a large enough effect in the repeat runs; an effect the other way counts as inactive or inconclusive)
KiSS-1 receptor (Homo sapiens), sequence (Q969F8 whole entry, looked up): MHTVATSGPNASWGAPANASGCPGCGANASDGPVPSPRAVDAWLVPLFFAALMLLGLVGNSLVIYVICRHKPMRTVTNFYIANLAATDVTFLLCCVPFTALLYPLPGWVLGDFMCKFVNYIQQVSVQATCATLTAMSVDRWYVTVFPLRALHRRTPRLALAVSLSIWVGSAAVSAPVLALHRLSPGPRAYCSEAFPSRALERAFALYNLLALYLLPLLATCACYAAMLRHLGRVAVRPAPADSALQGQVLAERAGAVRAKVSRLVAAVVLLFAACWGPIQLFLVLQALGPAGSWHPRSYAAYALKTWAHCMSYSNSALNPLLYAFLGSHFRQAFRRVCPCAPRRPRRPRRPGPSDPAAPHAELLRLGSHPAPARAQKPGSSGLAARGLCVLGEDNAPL
Summary of the method: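 Cell line: HEK293, stable human KISS1R. Dye loading 1 h at 37 C after 18 h culture. Read: kinetic fluorescence, 480/540 nm, 3 min at 1 s intervals.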

[4] = G protein-coupled receptor (GPCR) small molecule agonists, calcium flux assay: HEK293 wild type cell line counter screen (AID 1920065)
Summary of the method: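 Tox21 10K compounds, 15 concentrations each in triplicate, pin-transferred in DMSO onto dye-loaded cells; kinetic read at 480/540 nm for 3 min, 1 s intervals.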

[5] = p53 small molecule agonists, cell-based qHTS assay with human liver microsomes (AID 1963577); note: potency is the fitted concentration of half-maximal effect
Summary of the method: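 Compounds act here after metabolic activation: human liver microsomes and NADPH, both at 0.5 mg/mL final, were co-added to p53RE-bla cells. Incubation ran 16 h at 37 C, followed by LiveBLAzer detection.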

[6] = p53 small molecule agonists, cell-based qHTS assay with rat liver microsomes (AID 1963578)
Summary of the method: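 Read-out is beta-lactamase reporter fluorescence (LiveBLAzer, 2 h, room temperature, dark) in p53RE-bla cells treated 16 h at 37 C with compound, rat liver microsomes and NADPH, both 0.5 mg/mL final.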

[7] = p53 small molecule agonists, cell-based qHTS assay with rat liver microsomes: qHTS cell viability counter screen (AID 1963580); note: nearly all actives have a fitted effect of over 45% in size; note: potency is the fitted concentration of half-maximal effect
Summary of the method: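 Rat liver microsome (0.5 mg/mL final) and NADPH (0.5 mg/mL final) co-incubation with compounds for 16 h at 37 C on HCT-116 p53RE-bla cells; cytotoxicity taken from intracellular ATP luminescence.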

[8] = p53 small molecule agonists, cell-based qHTS assay: qHTS cell viability counter screen (AID 1963581); note: nearly all actives have a fitted effect of over 45% in size
Summary of the method: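 ATP content measured by luminescence in HCT-116 p53RE-bla cells treated 16 h at 37 C, same wells as the reporter screen.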

[9] = molecular target: Muscarinic acetylcholine receptor M1 (Homo sapiens) (UniProt P11229); assay: Cholinergic receptor muscarinic 1 (CHRM1) small molecule antagonists, cell-based qHTS assay (AID 1963588); note: nearly all actives have a fitted effect of over 40% in size
Muscarinic acetylcholine receptor M1 (Homo sapiens), sequence (P11229 whole entry, looked up): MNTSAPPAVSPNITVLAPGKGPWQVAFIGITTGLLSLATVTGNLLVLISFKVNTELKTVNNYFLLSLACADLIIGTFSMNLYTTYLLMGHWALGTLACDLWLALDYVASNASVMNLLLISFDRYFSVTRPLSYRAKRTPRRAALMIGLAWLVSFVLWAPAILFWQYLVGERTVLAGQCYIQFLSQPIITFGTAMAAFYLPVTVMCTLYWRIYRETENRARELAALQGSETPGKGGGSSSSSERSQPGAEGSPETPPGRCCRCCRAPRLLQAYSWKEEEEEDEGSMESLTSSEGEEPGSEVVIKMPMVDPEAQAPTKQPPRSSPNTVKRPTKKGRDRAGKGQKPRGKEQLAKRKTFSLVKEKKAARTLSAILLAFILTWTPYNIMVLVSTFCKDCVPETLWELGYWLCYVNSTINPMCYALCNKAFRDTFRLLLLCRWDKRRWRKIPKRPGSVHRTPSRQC
Summary of the method: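 Compounds were tested at 15 concentrations in three independent runs. Dye-loaded CHRM1-CHO cells were exposed 5 min at room temperature before stimulation by acetylcholine added at 50nM. Intracellular calcium was read kinetically on FDSS for 3 min.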

[10] = molecular target: Muscarinic acetylcholine receptor M1 (Homo sapiens) (UniProt P11229); assay: Cholinergic receptor muscarinic 1 (CHRM1) small molecule agonists, cell-based qHTS assay (AID 1963589); note: nearly all actives have a fitted effect of over 35% in size
Summary of the method: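 Homogeneous fluorescence calcium flux, agonist mode. Human M1-expressing CHO cells; compound dosed at 15 concentrations, three independent runs; signal sampled every 1 sec.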

[11] = cAMP Responsive Elements (CRE) small molecule antagonists, cell-based qHTS assay (AID 1963591; active = well fitted inhibition curve with a large enough effect in the signal ratio in the repeat runs, not every such curve was filed as active; the % refers to the signal ratio)
Summary of the method: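 First, CRE-bla HEK293T cells settled 18 h at 37 C. Next, compound and 0.25 uM final NKH477 were applied for 3 h. Last, LiveBLAzer B/G substrate was loaded for 2 h at room temperature.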

[12] = molecular target: Beta-2 adrenergic receptor (Homo sapiens) (UniProt P07550); assay: Adrenergic beta2 receptor (ADRB2) small molecule antagonists, cell-based qHTS assay (AID 1963592); note: series mostly up to about 92 µM; nearly all actives have a fitted effect of over 50% in size
Beta-2 adrenergic receptor (Homo sapiens), sequence (P07550 whole entry, looked up): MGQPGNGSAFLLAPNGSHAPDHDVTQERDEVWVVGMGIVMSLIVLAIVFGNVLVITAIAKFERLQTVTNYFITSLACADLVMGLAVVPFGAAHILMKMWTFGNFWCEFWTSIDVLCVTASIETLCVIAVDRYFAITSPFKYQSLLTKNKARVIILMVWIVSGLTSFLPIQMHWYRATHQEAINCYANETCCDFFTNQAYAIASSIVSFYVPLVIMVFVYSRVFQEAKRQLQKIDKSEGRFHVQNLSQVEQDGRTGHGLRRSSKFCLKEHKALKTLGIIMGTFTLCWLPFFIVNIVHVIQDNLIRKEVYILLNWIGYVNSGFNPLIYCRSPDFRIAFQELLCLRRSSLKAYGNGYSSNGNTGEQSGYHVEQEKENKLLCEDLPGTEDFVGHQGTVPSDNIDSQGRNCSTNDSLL
Summary of the method: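 Assay format: CHO-ADRB2 cells, 18-20hr seeding at 37C/5% CO2, then compound plus 1nM isoproterenol agonist mix for 0.5hr RT. Homogeneous time-resolved fluorescence cAMP detection after 1hr, expressed as 665/615 nm ratio.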

[13] = molecular target: D(2) dopamine receptor (Homo sapiens) (UniProt P14416); assay: Dopamine D2 receptor (DRD2) small molecule agonists, cell-based qHTS assay (AID 1963594); note: nearly all actives have a fitted effect of over 35% in size
D(2) dopamine receptor (Homo sapiens), sequence (P14416 whole entry, looked up): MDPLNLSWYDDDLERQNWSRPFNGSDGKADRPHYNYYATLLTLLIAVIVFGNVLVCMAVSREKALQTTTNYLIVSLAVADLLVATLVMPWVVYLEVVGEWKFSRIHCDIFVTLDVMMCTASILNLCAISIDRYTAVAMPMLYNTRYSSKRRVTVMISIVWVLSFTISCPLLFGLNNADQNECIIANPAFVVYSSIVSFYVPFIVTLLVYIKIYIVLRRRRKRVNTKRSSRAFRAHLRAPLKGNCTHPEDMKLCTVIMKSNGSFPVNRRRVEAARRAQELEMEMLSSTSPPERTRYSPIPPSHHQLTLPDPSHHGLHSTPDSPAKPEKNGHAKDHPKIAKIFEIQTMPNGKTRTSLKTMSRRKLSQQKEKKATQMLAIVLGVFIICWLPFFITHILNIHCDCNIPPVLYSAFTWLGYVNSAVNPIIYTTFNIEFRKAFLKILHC
Summary of the method: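 cAMP accumulation in DRD2-HEK293 cells measured by HTRF after 1 h detection; compounds added 10 min before NKH477 (200nM […]) forskolin-analogue stimulation, 30 min at room temperature, with Ro20-1724 present at 0.1 mM final.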

[14] = molecular target: D(2) dopamine receptor (Homo sapiens) (UniProt P14416); assay: Dopamine D2 receptor (DRD2) small molecule antagonists, cell-based qHTS assay (AID 1963595; active = well fitted inhibition curve with a large enough effect in the signal ratio in the repeat runs, with a control signal flat; the % refers to the signal ratio)
Summary of the method: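 DRD2-HEK293; 0.1 mM Ro20-1724; cpd 10 min RT; NKH477 200 nM + quinpirole 12 nM, 30 min RT; HTRF cAMP (cAMP-d2/anti-cAMP cryptate), 665/620 nm ratio after 1 h.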

[15] = p53 small molecule agonists, cell-based qHTS assay with human liver microsomes: qHTS cell viability counter screen (AID 1963579); note: nearly all actives have a fitted effect of over 45% in size
Summary of the method: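 Cells carrying the p53 response-element beta-lactamase reporter are treated for 16 h at 37 C with test compounds in the presence of human liver microsomes and NADPH (both 0.5 mg/mL final); ATP-based CellTiter-Glo luminescence then reports viability.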

[16] = p53 small molecule agonists, cell-based qHTS assay (AID 1963582; active = well fitted activation curve with a large enough effect in the signal ratio in the repeat runs, not every such curve was filed as active; the % refers to the signal ratio; note: potency is the fitted concentration of half-maximal effect)
Summary of the method: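 16 h compound exposure (37 C) of p53 response element–bla cells, preceded by 5 h recovery at 37 C/5% CO2; read-out via LiveBLAzer B/G FRET substrate, 2 h RT, fluorescence intensity.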

[17] = molecular target: 5-hydroxytryptamine receptor 2A (Homo sapiens) (UniProt P28223); assay: 5-hydroxytryptamine receptor 2A (HTR2A) small molecule agonists, cell-based qHTS assay (AID 1963587); note: nearly all actives have a fitted effect of over 30% in size; note: potency is the fitted concentration of half-maximal effect
5-hydroxytryptamine receptor 2A (Homo sapiens), sequence (P28223 whole entry, looked up): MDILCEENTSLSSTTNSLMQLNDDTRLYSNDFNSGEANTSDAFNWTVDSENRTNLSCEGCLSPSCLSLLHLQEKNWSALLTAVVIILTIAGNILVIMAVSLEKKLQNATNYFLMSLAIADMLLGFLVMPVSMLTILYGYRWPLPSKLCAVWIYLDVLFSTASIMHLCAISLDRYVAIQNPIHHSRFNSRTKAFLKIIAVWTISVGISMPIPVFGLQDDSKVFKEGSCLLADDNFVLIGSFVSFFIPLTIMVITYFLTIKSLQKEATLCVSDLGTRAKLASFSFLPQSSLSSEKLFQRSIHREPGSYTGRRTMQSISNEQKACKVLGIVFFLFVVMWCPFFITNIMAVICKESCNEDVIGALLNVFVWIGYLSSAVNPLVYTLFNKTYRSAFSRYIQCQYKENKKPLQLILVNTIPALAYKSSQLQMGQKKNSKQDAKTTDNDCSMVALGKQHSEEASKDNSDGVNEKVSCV
Summary of the method: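 Kinetic calcium-flux fluorescence (2 min, 1 sec intervals) after compound addition in agonist mode. HTR2A-CHO cells were cultured 18 h, then dye-loaded 1 h at 37 C.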

[18] = cAMP Responsive Elements (CRE) small molecule agonists, cell-based qHTS assay (AID 1963590)
Summary of the method: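 HEK 293T cells stably bearing CRE-bla were plated at 2,000 cells per well and rested 18 h. Compounds, positive controls or DMSO were added for 3 h at 37 C. LiveBLAzer B/G substrate was then loaded for 2 h at room temperature.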

[19] = molecular target: 5-hydroxytryptamine receptor 2A (Homo sapiens) (UniProt P28223); assay: 5-hydroxytryptamine receptor 2A (HTR2A) small molecule antagonists, cell-based qHTS assay (AID 1963586); note: nearly all actives have a fitted effect of over 45% in size; note: potency is the fitted concentration of half-maximal effect
Summary of the method: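 CHO cells stably expressing human HTR2A were plated for 18 h at 37 C, then loaded with calcium dye for 1 h. Compounds were preincubated 5 min at room temperature before DOI (4 nM solution) was added. Kinetic fluorescence was read for 3 min.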

[20] = molecular target: Beta-2 adrenergic receptor (Homo sapiens) (UniProt P07550); assay: Adrenergic beta2 receptor (ADRB2) small molecule agonists, cell-based qHTS assay (AID 1963593);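 note: CHO cells stably overexpressing human ADRB2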
Summary of the method: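 CHO cells stably over-expressing ADRB2 were plated overnight at 37C, then dosed with compounds plus a stimulation mix containing 100uM IBMX and 25uM Ro-20-1724 for 0.5hr at room temperature. cAMP was measured by HTRF competition, 1hr.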

SMILES | Potency [1] | Potency [2] | Potency [3] | Potency [4] | Potency [5] | Potency [6] | Potency [7] | Potency [8] | Potency [9] | Potency [10] | Potency [11] | Potency [12] | Potency [13] | Potency [14] | Potency [15] | Potency [16] | Potency [17] | Potency [18] | Potency [19] | Potency [20]
CC(C)C(Nc1ccc(C(F)(F)F)cc1Cl)C(=O)OC(C#N)c1cccc(Oc2ccccc2)c1 (stereo not drawn) | inactive | inactive | inactive | inactive | inactive | inactive | inactive | inactive | inactive | inactive | inactive | inactive | inactive | inactive | – | – | – | – | – | –
O=C(O)COc1nc(Cl)c(Cl)cc1Cl | inactive | inactive | inactive | inactive | inactive | inactive | inactive | – | inactive | inactive | – | – | – | – | – | – | – | – | – | –
Cc1ncc(C[n+]2csc(CCO)c2C)c(N)n1 | inactive | inactive | inactive | inactive | inactive | inactive | – | inactive | inactive | inactive | inactive | inactive | inactive | inactive | inactive | inactive | inactive | inactive | – | –
OCCCBr | inactive | inactive | inactive | inactive | inactive | inactive | 1.45 µM (active) | – | inactive | inactive | – | – | – | inactive | – | inactive | – | inactive | inactive | –
CC1CCCCC1NC(=O)Nc1ccccc1 (stereo not drawn) | inactive | inactive | inactive | inactive | inactive | – | – | – | inactive | inactive | inactive | – | inactive | inactive | inactive | – | inactive | inactive | inactive | inactive
O=[N+]([O-])C(Br)Br | inactive | inactive | inactive | inactive | inactive | inactive | – | inactive | inactive | – | inactive | – | inactive | inactive | inactive | inactive | 55 µM (active) | inactive | 37.6 µM (active) | –
CCOP(=S)(OCC)SCS(=O)(=O)C(C)(C)C | inactive | inactive | inactive | inactive | 1.82 µM (active) | – | – | inactive | inactive | inactive | inactive | inactive | inactive | inactive | inactive | inactive | inactive | inactive | inactive | –
N#C/C=C/C#N | inactive | inactive | inactive | inactive | inactive | – | inactive | – | inactive | inactive | – | inactive | inactive | inactive | inactive | 30.2 µM (active) | inactive | inactive | inactive | –
O=C(O)CC(Cl)C(=O)O (stereo not drawn) | inactive | inactive | inactive | inactive | inactive | inactive | inactive | inactive | inactive | – | – | inactive | inactive | inactive | – | inactive | inactive | inactive | inactive | inactive
O=c1[nH]c2ccccc2n1CCCN1CCC(n2c(=O)[nH]c3cc(Cl)ccc32)CC1 | inactive | inactive | inactive | inactive | – | inactive | inactive | inactive | – | – | – | – | – | – | inactive | – | – | – | – | –
CCOP(=S)(OCC)Oc1ncn(-c2ccccc2)n1 | inactive | inactive | inactive | inactive | 2.89 µM (active) | – | inactive | – | inactive | – | – | inactive | inactive | inactive | – | inactive | – | – | inactive | –
NC(=O)CI | inactive | inactive | inactive | inactive | inactive | inactive | – | inactive | inactive | inactive | inactive | inactive | inactive | inactive | inactive | inactive | inactive | inactive | inactive | inactive
CCOC(=O)NC(=S)Nc1ccccc1NC(=S)NC(=O)OCC | inactive | inactive | inactive | inactive | inactive | inactive | inactive | – | inactive | inactive | – | inactive | – | inactive | inactive | – | inactive | – | inactive | inactive
